Records with an inconclusive call do not appear. Active and inactive are the calls of the source. Unless noted, calls come from the whole dose curve; as a rule, active = well fitted curve in the direction sought with a large enough effect in the repeat runs; inconclusive = weak or mixed curves; inactive = no such curve, though single readings can be large; an effect the other way counts as inactive or inconclusive.
Legend:
[1] = molecular target: Nuclear receptor subfamily 1 group I member 3 (Homo sapiens) (UniProt Q14994); test: qHTS assay to identify small molecule antagonists of the constitutive androstane receptor (CAR) signaling pathway (AID 1224838); note: nearly all actives have a fitted effect of over 40% in size; note: potency is the fitted concentration of half-maximal effect
Nuclear receptor subfamily 1 group I member 3 (Homo sapiens), sequence (Q14994 whole entry, looked up): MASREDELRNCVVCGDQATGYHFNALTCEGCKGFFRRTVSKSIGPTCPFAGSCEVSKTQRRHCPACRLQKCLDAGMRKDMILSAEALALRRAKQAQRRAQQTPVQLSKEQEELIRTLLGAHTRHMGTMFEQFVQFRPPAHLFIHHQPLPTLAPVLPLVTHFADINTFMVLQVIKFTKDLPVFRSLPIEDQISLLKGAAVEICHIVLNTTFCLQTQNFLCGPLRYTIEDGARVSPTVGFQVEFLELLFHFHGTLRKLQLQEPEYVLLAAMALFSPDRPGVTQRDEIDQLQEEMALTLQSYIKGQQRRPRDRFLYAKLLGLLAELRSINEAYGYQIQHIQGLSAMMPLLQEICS
Method in brief: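 Inhibition of CITCO-driven (50 nM final) CYP2B6 reporter expression is measured in HepG2 cells stably carrying hCAR. Fifteen compound concentrations are applied for 24 h at 37 C, followed by luciferase luminescence.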

[2] = molecular target: Nuclear receptor subfamily 1 group I member 3 (Homo sapiens) (UniProt Q14994); test: qHTS assay to identify small molecule agonists of the constitutive androstane receptor (CAR) signaling pathway (AID 1224839); note: nearly all actives have a fitted effect of over 15% in size; note: potency is the fitted concentration of half-maximal effect
Method in brief: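 Double-stable HepG2 cells (hCAR, CYP2B6-2.2kb) seeded 4 h before compound addition. Exposure 24 h with 0.75 uM PK11195 final. Luciferase detected by ONE-Glo.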

[3] = molecular target: Thyrotropin receptor (Homo sapiens) (UniProt P16473); test: qHTS assay to identify small molecule agonists of the thyroid stimulating hormone receptor (TSHR) signaling pathway (AID 1224843; calls by dose curve; note: nearly all actives have a fitted effect of over 45% in size)
Thyrotropin receptor (Homo sapiens), sequence (P16473 whole entry, looked up): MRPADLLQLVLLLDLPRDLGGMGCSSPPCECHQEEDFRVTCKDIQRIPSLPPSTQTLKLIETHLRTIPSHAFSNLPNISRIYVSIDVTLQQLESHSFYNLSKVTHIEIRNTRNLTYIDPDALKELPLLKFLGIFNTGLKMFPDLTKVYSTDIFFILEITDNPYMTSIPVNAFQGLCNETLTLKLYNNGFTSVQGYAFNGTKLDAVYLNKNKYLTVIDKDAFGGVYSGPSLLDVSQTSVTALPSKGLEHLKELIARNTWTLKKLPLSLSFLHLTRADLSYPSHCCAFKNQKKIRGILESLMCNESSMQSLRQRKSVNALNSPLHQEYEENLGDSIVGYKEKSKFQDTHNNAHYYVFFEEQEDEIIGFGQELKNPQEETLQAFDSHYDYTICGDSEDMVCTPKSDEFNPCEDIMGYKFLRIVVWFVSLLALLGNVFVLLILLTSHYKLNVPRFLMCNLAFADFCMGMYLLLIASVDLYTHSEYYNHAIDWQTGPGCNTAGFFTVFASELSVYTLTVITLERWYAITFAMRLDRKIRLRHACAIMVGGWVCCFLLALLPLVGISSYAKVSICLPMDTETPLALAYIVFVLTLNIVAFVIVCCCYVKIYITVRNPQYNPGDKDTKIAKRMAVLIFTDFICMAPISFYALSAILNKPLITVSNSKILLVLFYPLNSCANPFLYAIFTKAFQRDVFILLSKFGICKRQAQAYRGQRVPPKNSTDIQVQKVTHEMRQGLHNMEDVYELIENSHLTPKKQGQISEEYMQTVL
Method in brief: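 HEK293/TSHR, 800 cells/well; cpd 30 min RT; add cAMP-d2 + anti-cAMP-cryptate, 1 h RT; fluorescence read on plate reader. 15-pt titration, n=3.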

[4] = qHTS assay to identify small molecule agonists of the hypoxia (HIF-1) signaling pathway - cell viability counter screen (AID 1224844; calls by dose curve; note: nearly all actives have a fitted effect of over 50% in size; note: potency is the fitted concentration of half-maximal effect)
Method in brief: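 In this counter screen, HRE-bla ME-180 cell viability after 17 hrs of compound exposure at 37C was read by CellTiter-Glo luminescence, multiplexed with the beta-lactamase reporter measurement.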

[5] = qHTS assay to identify small molecule agonists of H2AX (AID 1224845; active = well fitted activation curve with a large enough effect in the signal ratio in the repeat runs, not every such curve was filed as active; the % refers to the signal ratio)
Method in brief: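 Wild-type CHO-K1 cells, plated overnight, exposed 3hr at 37C to 15 concentrations (0.76% DMSO final). Lysed, then HTRF anti-pH2AX (S139) cryptate and anti-H2AX-d2 antibodies, 24 hr room temperature; 665/620 nm emission read.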

[6] = qHTS assay to identify small molecule agonists of H2AX - cell viability counter screen (AID 1224847; calls by dose curve; note: nearly all actives have a fitted effect of over 30% in size; note: potency is the fitted concentration of half-maximal effect)
Method in brief: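 Quantitative HTS viability measurement: CHO-K1 wild-type cells in serum (10% FBS) medium, short 3 hr drug exposure at 37C with 0.76% DMSO, CellTiter-Glo luminescent detection.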

[7] = qHTS RealTime-Glo MT Cell Viability Assay in HepG2 cells - 24 hour (AID 1224867); note: nearly all actives have a fitted effect of over 50% in size; note: potency is the fitted concentration of half-maximal effect
Method in brief: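 HepG2 cells were seeded at 600 cells/well together with NanoLuc luciferase and a cell-permeant prosubstrate, preincubated 5 h at 37 C/5% CO2, then pin-dosed with compounds in DMSO. Nonlytic luminescence from viable cells was read at each time point.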

[8] = qHTS RealTime-Glo MT Cell Viability Assay in HEK293 cells - 32 hour (AID 1224868); note: nearly all actives have a fitted effect of over 50% in size; note: potency is the fitted concentration of half-maximal effect
Method in brief: (§1)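 HEK293 cells were seeded at 600 cells/well together with NanoLuc luciferase and cell-permeant prosubstrate, preincubated 5 h at 37 C/5% CO2, then given compound in DMSO by pintool. Luminescence from viable-cell prosubstrate reduction was read repeatedly over 40 h.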

[9] = qHTS RealTime-Glo MT Cell Viability Assay in HepG2 cells - 40 hour (AID 1224870); note: nearly all actives have a fitted effect of over 50% in size; note: potency is the fitted concentration of half-maximal effect
Method in brief: (§2)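 HepG2 cells (600/well) mixed with RealTime-Glo MT reagent, settled 5 h at 37 C/5% CO2 before compound addition. Nonlytic NanoLuc luminescence from viable-cell prosubstrate reduction read repeatedly during 40 h treatment at 37 C.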

[10] = qHTS RealTime-Glo MT Cell Viability Assay in HEK293 cells - 16 hour (AID 1224872); note: nearly all actives have a fitted effect of over 50% in size; note: potency is the fitted concentration of half-maximal effect
Method in brief: as §1

[11] = qHTS RealTime-Glo MT Cell Viability Assay in HepG2 cells - 8 hour (AID 1224873); note: nearly all actives have a fitted effect of over 55% in size; note: potency is the fitted concentration of half-maximal effect
Method in brief: as §2

[12] = qHTS assay to identify small molecule agonists of the hypoxia (HIF-1) signaling pathway (AID 1224846; active = well fitted activation curve with a large enough effect in the signal ratio in the repeat runs, not every such curve was filed as active; the % refers to the signal ratio)
Method in brief: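 ME-180 HRE-bla reporter cells; compounds in DMSO, 17 h at 37C; read-out beta-lactamase via CCF4-AM FRET.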

[13] = A CellTox Green Cytotoxicity Assay to monitor cytotoxicity in HEK293 cells - 0 hour (AID 1224869); note: nearly all actives have a fitted effect of over 50% in size
Method in brief: (§3)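 Real-time, in one plate: 600 HEK293 cells/well with dead-cell DNA dye, pinned compound after 5 h, 37 C incubation over 40 h; viable cells give no appreciable fluorescence.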

[14] = A CellTox Green Cytotoxicity Assay to monitor cytotoxicity in HEK293 cells - 40 hour (AID 1224871); note: nearly all actives have a fitted effect of over 45% in size; note: potency is the fitted concentration of half-maximal effect
Method in brief: as §3

[15] = qHTS RealTime-Glo MT Cell Viability Assay in HEK293 cells - 40 hour (AID 1224874); conditions: RealTime-Glo luminescence; max response: active compounds read low; note: nearly all actives have a fitted effect of over 50% in size
Method in brief: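 Kinetic, non-lysing viability readout. Seed HEK293 (600/well) with reagent, incubate 5 h at 37 C/5% CO2, pin 23 nL compound in DMSO, incubate at 37 C, read luminescence at 0, 8, 16, 24, 32, 40 h.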

[16] = qHTS assay to identify small molecule antagonists of the estrogen related receptor signaling pathway with the pleiotropic PPARgamma coactivator (PGC) from Tox21 10K library - cell viability counter screen (AID 1224840; active = well fitted cell-killing curve with a large enough effect in the repeat runs, not every such curve was filed as active; note: nearly all actives have a fitted effect of over 40% in size; note: potency is the fitted concentration of half-maximal effect)
Method in brief: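 Readout: fluorescence intensity from CellTiter-Fluor after 30 min at 37 C/5% CO2. Preceded by 17.5 h treatment of PGC/ERR cells with DMSO-dissolved compounds, added 6 h post-seeding.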

[17] = qHTS assay to identify small molecule agonists of the estrogen related receptor signaling pathway with the pleiotropic PPARgamma coactivator (PGC) from Tox21 10K library (AID 1224842); note: nearly all actives have a fitted effect of over 15% in size
Method in brief: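 PGC/ERR reporter cell line, 2,000 cells per well, incubated 6 h at 37 C before 23 nL compound in DMSO was added. After 18 h at 37 C, One-Glo luminescence read following 30 min at room temperature.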

[18] = qHTS assay to identify small molecule antagonists of the estrogen related receptor (ERR) signaling pathway from Tox21 library (AID 1224848); note: nearly all actives have a fitted effect of over 50% in size; note: potency is the fitted concentration of half-maximal effect
Method in brief: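 Compounds dissolved in DMSO are pin-transferred onto ERR reporter cells (2,000 per well) that have settled for 6 h at 37 C. Plates then incubate 18 h at 37 C before ONE-Glo luciferase reagent and a luminescence read 30 min later.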

[19] = qHTS assay to identify small molecule agonists of the estrogen related receptor (ERR) signaling pathway from Tox21 library (AID 1224849; calls by dose curve; note: nearly all actives have a fitted effect of over 15% in size); conditions: ERR reporter cell line, ONE-Glo luciferase, 18 h; at 92.4 µM (top of the series) unless noted
Method in brief: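 Luciferase activity in ERR pathway reporter cells served as the agonist readout; exposure lasted 18 h at 37 C, with ONE-Glo detection after 30 min at room temperature.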

[20] = qHTS assay to identify small molecule antagonists of the estrogen related receptor signaling pathway with the pleiotropic PPARgamma coactivator (PGC) from Tox21 10K library (AID 1224841; call rule not given here)
Method in brief: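 One-Glo luminescence, measured after half an hour at room temperature, quantified reporter output of PGC/ERR cells. These had been plated at 2,000 per well, incubated 6 h, dosed with compounds in DMSO, then kept 18 h at 37 C.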
% is set by controls: 0 for no effect and ±100 for the full control effect.

c1ccc2c(c1)-c1ccc3ccc4cccc5cc-2c1c3c45
inactive: Potency [1] | Potency [3] | Potency [4] | Potency [5] | Potency [6] | Potency [7] | Potency [8] | Potency [9] | Potency [10] | Potency [11]
active: Potency [2] 11.9 µM

Cc1ccc(N=Nc2c(O)ccc3ccccc23)c(C)c1
active: Potency [2] 8.41 µM
inactive: Potency [1] | Potency [3] | Potency [5] | Potency [12] | Potency [6] | Potency [7] | Potency [8] | Potency [13] | Potency [9] | Potency [14] | Potency [11] | max response [15] -8.3%

CC(=O)[C@]1(O)Cc2c(O)c3c(c(O)c2[C@@H](O[C@H]2C[C@H](N)[C@H](O)[C@H](C)O2)C1)C(=O)c1ccccc1C3=O
active: Potency [1] 0.237 µM | Potency [16] 11.9 µM | Potency [7] 6.01 µM | Potency [8] 0.0756 µM | Potency [10] 0.535 µM
inactive: Potency [2] | Potency [6] | Potency [13] | Potency [14]

O=C1CCC/C=C\CCCCCCCCCC1
inactive: Potency [1] | Potency [16] | Potency [6] | Potency [7] | Potency [8] | Potency [13] | Potency [9] | Potency [10] | Potency [11] | max response [15] -5.39%
active: Potency [2] 27.3 µM

CN[C@H]1CC[C@@H](c2ccc(Cl)c(Cl)c2)c2ccc(S(N)(=O)=O)cc21
active: Potency [1] 61.1 µM | Potency [6] 113 µM | Potency [18] 61.1 µM | Potency [7] 24.5 µM | Potency [8] 19.5 µM | Potency [9] 21.9 µM | Potency [14] 27.5 µM | Potency [10] 24.5 µM | Potency [11] 49 µM
inactive: Potency [2] | Potency [17] | Potency [12] | activity change, positive = activation [19] -79% | Potency [13]

CCCCCCCCCCCCN1CCCC1=O
inactive: Potency [1] | Potency [20] | Potency [17] | activity change, positive = activation [19] -16.7% | Potency [13] | Potency [9]
active: Potency [2] 54.5 µM

c1ccc2cc3c4ccccc4c4ccccc4c3cc2c1
inactive: Potency [2] | Potency [3] | Potency [12] | Potency [7] | Potency [8] | Potency [13] | Potency [9] | Potency [10] | Potency [11] | max response [15] -2.98%
active: Potency [1] 10.9 µM | Potency [4] 22 µM | Potency [6] 101 µM

Cc1ccc2nc(-c3ccc(N)cc3)sc2c1S(=O)(=O)O
inactive: Potency [1] | Potency [3] | Potency [6] | Potency [7] | Potency [8] | Potency [13] | Potency [9] | Potency [14] | Potency [10] | max response [15] -21.6%
active: Potency [2] 9.54 µM

CCCC(C)C=O (stereo not drawn)
inactive: Potency [2] | Potency [16] | Potency [20] | Potency [17] | Potency [3] | Potency [4] | Potency [5] | Potency [12] | Potency [6] | Potency [18] | activity change, positive = activation [19] 4.95% | Potency [7] | Potency [8] | Potency [13] | Potency [9] | Potency [14] | Potency [10] | Potency [11] | max response [15] 0.0424%

— PubChem BioAssay (Tox21)
